The source of these data is publication PMC13423814.

Test [1] deals with Histone H4 (UniProt P62805).
The target of test [2] is Heterogeneous nuclear ribonucleoprotein A/B (UniProt Q99729).
Test [3] addresses Heterogeneous nuclear ribonucleoprotein A0 (UniProt Q13151).
Test [4] addresses Heterogeneous nuclear ribonucleoprotein U (UniProt Q00839).
Test [5] addresses Non-POU domain-containing octamer-binding protein (UniProt Q15233).
For test [6], the target named is Polypyrimidine tract-binding protein 1 (UniProt P26599).
Test [7] addresses Heterogeneous nuclear ribonucleoproteins C1/C2 (UniProt P07910).

In the case of “SWI/SNF-related matrix-associated actin-dependent regulator of chromatin subfamily A member 2, P51531”, in test [1], the “listed as a hit” value was “yes”.
On to “Heterogeneous nuclear ribonucleoproteins C1/C2, P07910”, for which the “listed as a hit” value in test [2], in test [3], in test [4], in test [5] and in test [6] was “yes” throughout.
In the case of “Heterogeneous nuclear ribonucleoprotein R, O43390”, the “listed as a hit” value in test [7] is “yes”.
